The source made the active and inactive calls. Rule as the data show it: active = fold change permeability below about 0.7 or above about 1.3; inactive = in between.

Among the data in PubChem BioAssay are fold change permeability values, retold here.

The experiment in a line: compounds altering in vitro BBB leakiness – cell-based, FITC-avidin fluorescence, HTS, primary screen (AID 1963498). Also: test concentration not given here. The note with it: brain endothelial barrier, actives lie on both sides.
Turning to `C[N+](C)(C)CC=O`, the fold change permeability is 1.1 (inactive).

Turning to `CN(C)CCOC(=O)COc1ccc(Cl)cc1`, the fold change permeability was 0.9 (inactive).

For `COCC(=O)O[C@]1(CCN(C)CCCc2nc3ccccc3[nH]2)CCc2cc(F)ccc2[C@@H]1C(C)C`, the fold change permeability is 1.5 (active).

In the case of `c1ccc(-c2cnn3cc(-c4ccc(OCCN5CCOCC5)cc4)cnc23)cc1`, the fold change permeability is 1.2 (inactive).

With `COc1ccc(C2CNC(=O)C2)cc1OC1CCCC1` (configuration not stated), the fold change permeability was 1.1 (inactive).

As to `[Li+]`, the fold change permeability is 1 (inactive).

For the compound `O=C1NC(=O)c2c1c(-c1ccccc1)cc1[nH]c3ccc(O)cc3c21`, the fold change permeability was 0.7 (active).

Regarding `CC(C)=CCC/C(C)=C/CC/C(C)=C/CSc1ccccc1C(=O)O`, the fold change permeability is 1.4 (active).

On to `O=C(O)C1(C(=O)O)CCC1.[NH2-].[NH2-].[Pt+2]`, for which the fold change permeability is 0.8 (inactive).

As to `N[C@@H](Cc1ccc(F)cc1)C(=O)O`, the fold change permeability is 0.8 (inactive).

As to `CNCCCC12CCC(c3ccccc31)c1ccccc12`, the fold change permeability was 0.9 (inactive).

On to `CN(C(=O)CCCOc1ccc2[nH]c(=O)ccc2c1)C1CCCCC1`, for which the fold change permeability was 0.9 (inactive).

Take `C[C@H](Cc1ccc(O)c(O)c1)[C@@H](C)Cc1ccc(O)c(O)c1`: the fold change permeability was 1 (inactive).

`O=c1[nH]c2cc(C(F)(F)F)ccc2n1-c1cc(C(F)(F)F)ccc1O`: the fold change permeability is 1.3 (active).

Regarding `NCCCCCC(=O)O`, the fold change permeability is 1.1 (inactive).

For `Nc1nc(Nc2ccccc2)nc2c1ncn2[C@@H]1O[C@H](CO)[C@@H](O)[C@H]1O`, the fold change permeability was 0.8 (inactive).

In the case of `CCCC(CCC)C(=O)OC1CC2CCC(C1)[N+]2(C)C` (configuration not stated), the fold change permeability was 0.9 (inactive).

For `O=C(O)CNC(=O)C(CS)Cc1ccccc1` (configuration not stated), the fold change permeability was 0.6 (active).

On to `O=c1cc(-c2ccc(O)cc2)oc2cc(O)cc(O)c12`, for which the fold change permeability is 1.2 (inactive).

`Cc1nc(N=Nc2ccc(C(=O)O)cc2)c(COP(=O)(O)O)c(C=O)c1O`: the fold change permeability is 0.7 (active).

In the case of `O=C(O)CCc1ccc(NCc2cccc(Oc3ccccc3)c2)cc1`, the fold change permeability is 0.7 (active).

Consider `O=C(O)c1cc(=O)cc(C(=O)O)[nH]1`, for which the fold change permeability is 0.8 (inactive).
